Consider 22 compounds from PubChem BioAssay AID1851 (National Center for Advancing Translational Sciences (NCATS), 2009).

Hit rate of the full screen: of about 16,000 compounds, about 5,100 (32%) were called active. Another 25% or so got no clear call; they are omitted. The list shows a part of the results. Values without a mark were called inactive. Calls come from the whole dose curve; as a rule, active = well fitted curve in the direction sought with a large enough effect; inconclusive = small, poorly fitted or top-dose-only effect, or effect the other way; inactive = no such curve, though single readings can be large or run the other way.
% is set by controls: 0 for no effect and ±100 for the full control effect.

Cytochrome P450 3A4 (Homo sapiens), sequence (P08684 whole entry, looked up): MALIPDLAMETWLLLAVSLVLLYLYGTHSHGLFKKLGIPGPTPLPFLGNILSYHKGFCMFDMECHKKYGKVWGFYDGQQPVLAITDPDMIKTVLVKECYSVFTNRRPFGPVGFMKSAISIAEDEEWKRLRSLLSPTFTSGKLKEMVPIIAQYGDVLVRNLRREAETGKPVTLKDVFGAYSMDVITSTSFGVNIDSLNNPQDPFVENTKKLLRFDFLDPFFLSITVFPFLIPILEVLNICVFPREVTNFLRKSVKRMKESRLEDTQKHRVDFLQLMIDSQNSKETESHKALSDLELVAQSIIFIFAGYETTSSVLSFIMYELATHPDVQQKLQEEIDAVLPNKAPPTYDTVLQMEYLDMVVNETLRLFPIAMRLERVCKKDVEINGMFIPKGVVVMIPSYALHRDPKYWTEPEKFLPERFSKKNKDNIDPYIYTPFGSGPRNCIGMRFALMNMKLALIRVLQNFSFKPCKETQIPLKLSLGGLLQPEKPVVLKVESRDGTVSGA

The experiment addresses Cytochrome P450 3A4 (Homo sapiens) (UniProt P08684). As to the kind of experiment: Cytochrome panel assay with activity outcomes. The following applies: recombinant CYP, pro-luciferin dealkylation, luminescence, p450-cyp3a4; series mostly up to 57.1 µM; activity, negative = inhibition: at the top concentration.
For `CCS(=O)(=O)c1ccc2c(c1)N(S(C)(=O)=O)CC(C(=O)NCCOC)O2` (configuration not stated), the “activity, negative = inhibition” value was -7.69%.
In general, AC50 refers to the concentration giving half of the maximal activity seen. Regarding `Nc1ccc(N(S(=O)(=O)c2ccccc2)S(=O)(=O)c2ccccc2)c(Cl)c1`, the AC50 was 0.0316 µM (active).
Take `CCN(CC)CCNC(=O)c1ccc(Cl)c(S(=O)(=O)Nc2ccccc2OC)c1`: the AC50 was 14.1 µM (active).
With `CCOC(=O)c1c(C)c(C)n2c1NC(=O)C2`, the activity, negative = inhibition is -20.8% [at 11.4 µM].
In the case of `O=C(O)[C@@H]1[C@@H](C(=O)NCc2cccnc2)[C@@H]2C=C[C@@H]1O2`, the activity, negative = inhibition was -21.1% [at 11.4 µM].
As to `NC(=O)c1cccc(N)c1`, the “activity, negative = inhibition” value is -23.9%.
With `CCOc1ccccc1NC(=O)CSc1nnc(-c2cnccn2)n1C`, the AC50 is 8.91 µM (active).
Consider `O=C(O)c1cc(-c2ccc3cc4c(cc3c2)OCO4)nc2ccccc12`, for which the activity, negative = inhibition is -17.7% [at 11.4 µM].
In the case of `O=S1(=O)C=C(N2CCOCC2)c2ccccc21`, the activity, negative = inhibition is -21% [at 11.4 µM].
Consider `O=C(COc1cccc2ccccc12)N1c2ccccc2CCc2ccccc21`, for which the AC50 was 7.94 µM (active).
Take `O=C1CSC(c2ccccn2)N1c1ccc(Cl)c(Cl)c1` (configuration not stated): the “activity, negative = inhibition” value was 11%.
In the case of `CSC1(SC2=NCCN2)SC2(NCCN2)S1`, the AC50 is 1.26 µM (active).
As to `FC(F)(F)c1nc(N2CCCC2)ncc1-c1nnnn1-c1ccccc1`, the activity, negative = inhibition is 21% [at 2.29 µM].
In the case of `OC[C@H]1O[C@H](n2cnc3c(NC4CCCC4)nc(Cl)nc32)[C@@H](O)[C@@H]1O`, the “activity, negative = inhibition” value is 1.81%.
In the case of `COc1ccccc1CC(=O)O/N=C(\N)Cc1cccc2ccccc12`, the AC50 was 15.8 µM (active).
Consider `COc1nc(/C(N)=N/O)nc(N2CCCCC2)n1`, for which the “activity, negative = inhibition” value is -1.23%.
On to `Oc1c(Cl)cc(C(c2cc(Cl)c(O)c(Cl)c2)C(c2cc(Cl)c(O)c(Cl)c2)c2cc(Cl)c(O)c(Cl)c2)cc1Cl`, for which the activity, negative = inhibition was -26.2% [at 11.4 µM].
Turning to `C=C1C=C(Br)C2(OCCCO2)[C@H]2OC12` (some centres not stated), the activity, negative = inhibition is -14.7% [at 11.4 µM].
Turning to `COc1ccc(NC(=O)CN2c3cccc4cccc(c34)S2(=O)=O)cc1`, the half-maximal activity concentration (AC50) is 4.47 µM (active).
`COc1ccc(C(=O)c2ccccc2)cc1Br`: the “activity, negative = inhibition” value is -25.9%.
For `COC(=O)[C@@H](NC(=O)Nc1ccc(C(C)=O)cc1)C(C)C`, the “activity, negative = inhibition” value is -1.62%.
For `Oc1cc(O)c2c(c1)O[C@H](c1ccc(O)c(O)c1)[C@@H](O)[C@@H]2c1c(O)cc(O)c2c1O[C@@H](c1ccc(O)c(O)c1)[C@H](O)C2`, the activity, negative = inhibition is -13.1% [at 11.4 µM].
